Assay results as given in the OligoGym collection.

The sequences below were run against PYROXD1 (assay: pooled miR-30 sensor sort-seq; sequence = guide strand). Conditions: shRNA.
Also: reference of the scale not given here.

Question: How did the sensor-assay potency score (higher = more potent) turn out when TTTAAAGTAAAATACAACCGAT was run?
Answer: The sensor-assay potency score (higher = more potent) was -0.96.

Question: TTAATTCATGATCTGAACCTAA was tested. Which sensor-assay potency score (higher = more potent) did it give?
Answer: The sensor-assay potency score (higher = more potent) was -0.379.

Question: Which sensor-assay potency score (higher = more potent) does the source give for TAACTCAATACAGTCATTCATT here?
Answer: The sensor-assay potency score (higher = more potent) was -0.8.

Question: How did the sensor-assay potency score (higher = more potent) turn out when TTATCTGCTTTAGATTTGCTTC was run?
Answer: Its sensor-assay potency score (higher = more potent) is -0.93.

Question: With TGATTGTTCTTCAACATCGAAT as the sequence, how does the sensor-assay potency score (higher = more potent) read?
Answer: Its sensor-assay potency score (higher = more potent) is -0.94.

Question: How did the sensor-assay potency score (higher = more potent) turn out when TTAAAGTAAAATACAACCGATT was run?
Answer: Its sensor-assay potency score (higher = more potent) is -0.766.

Question: With TTGATTGTTCTTCAACATCGAA as the sequence, how does the sensor-assay potency score (higher = more potent) read?
Answer: The sensor-assay potency score (higher = more potent) was -0.89.

Question: Which sensor-assay potency score (higher = more potent) does the source give for TTTAGCTTTAGTAAGCTGTTTC here?
Answer: The sensor-assay potency score (higher = more potent) was -0.591.

What follows are sequences tested against QSER1 in the same assay as above. Conditions: shRNA.

Question: Which sensor-assay potency score (higher = more potent) does the source give for TTTAATAACACTACATTCTCGA here?
Answer: The sensor-assay potency score (higher = more potent) was 0.61.

Question: How did the sensor-assay potency score (higher = more potent) turn out when TTCATTATCAACTTTATCTGAT was run?
Answer: The sensor-assay potency score (higher = more potent) was 0.462.

Question: TATTTGATCGTGCTGTTCCTGG was tested. Which sensor-assay potency score (higher = more potent) did it give?
Answer: Its sensor-assay potency score (higher = more potent) is -0.0695.

Question: With TATAAGTTGATTCTTGAGCATT as the sequence, how does the sensor-assay potency score (higher = more potent) read?
Answer: The sensor-assay potency score (higher = more potent) was -1.01.

Question: With TACAACTGTATTTTCTCTGGAT as the sequence, how does the sensor-assay potency score (higher = more potent) read?
Answer: The sensor-assay potency score (higher = more potent) was 0.0285.

Question: TTGAATAACATGACCTTCCATC was tested. Which sensor-assay potency score (higher = more potent) did it give?
Answer: Its sensor-assay potency score (higher = more potent) is -0.458.

Question: How did the sensor-assay potency score (higher = more potent) turn out when TTGAACTGTAGGCTTGAGGAGT was run?
Answer: Its sensor-assay potency score (higher = more potent) is -0.462.

Question: TTGAATTTGATAGATAACTATG was tested. Which sensor-assay potency score (higher = more potent) did it give?
Answer: Its sensor-assay potency score (higher = more potent) is -0.94.

Question: For TACTACTAGAAACAAACTCTTG, which sensor-assay potency score (higher = more potent) is on record?
Answer: Its sensor-assay potency score (higher = more potent) is -0.942.

Question: With TTTCTTGATGCTGATAACCATC as the sequence, how does the sensor-assay potency score (higher = more potent) read?
Answer: Its sensor-assay potency score (higher = more potent) is -1.25.

Question: For TTTATCAGAAGTAGCATCCAAA, which sensor-assay potency score (higher = more potent) is on record?
Answer: Its sensor-assay potency score (higher = more potent) is -0.195.

Question: For TAACTTGATCTTCAAGACGGGA, which sensor-assay potency score (higher = more potent) is on record?
Answer: The sensor-assay potency score (higher = more potent) was -1.26.
